Measurements as given in PubChem BioAssay (NCATS).
Inconclusive results are not listed. Values without a mark were called inactive. The source made the active and inactive calls. Calls come from the whole dose curve; as a rule, active = well fitted cell-killing curve with a large enough effect; inconclusive = small, poorly fitted or top-dose-only effect; inactive = flat fitted curve, though single readings scatter.
% is set by controls: 0 for no effect and ±100 for the full control effect; potency is the fitted concentration of half-maximal effect.

Assay: Cellular viability qHTS for adrenocortical cancer (ACC) cell line SW-13 (AID 1963989); note: nearly all actives have a fitted effect of over 65% in size;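 for activity (max response): cells grown in serum-free medium with ITS supplement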
Details: SW-13 ACC cells viability, CellTiter-Glo, 48 h; activity (max response): active compounds read low
Outline: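 Compound titrations (up to 46 uM final, in DMSO) were applied to SW-13 cells for 48 h at 37C/5% CO2. Reading used CellTiter-Glo after 20 min at room temperature; fitted curves yielded IC50 and efficacy.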
`CO/N=C(\C(=O)N[C@@H]1C(=O)N2C(C(=O)O)=C(CSc3nc(=O)c(O)nn3C)CS[C@H]12)c1csc(N)n1` showed an activity (max response) of 16.1%. In the case of `CN(C)C(=O)CNC(=O)Cc1ccccc1`, the activity (max response) is reported as -6.74%. In the case of `Oc1c(Br)cc(Br)c2cccnc12`, the Potency is reported as 4.61 µM (active). `COc1cc2nc(Cl)nc(N)c2cc1OC` showed an activity (max response) of 1.23%. `CCN1CCC[C@H]1CNC(=O)c1c(O)c(Cl)cc(Cl)c1OC` showed an activity (max response) of 8.2%. `C[N+]12CCC(CC1)C(OC(=O)C(O)(c1ccccc1)c1ccccc1)C2` (stereo not given) gave an activity (max response) of -2.73%. In the case of `OC[C@]1(O)OC[C@@H](O)[C@H](O)[C@@H]1O`, the activity (max response) is reported as 6.17%. With `CCCCCCCCCCCCCCC[C@H](O)[C@@H](N)CO` the activity (max response) was 1.16%. With `C[C@@H]1CCN(C(=O)N2CCCC2)C[C@@H]1N(C)c1ncnc2[nH]ccc12` the activity (max response) was 11.2%. In the case of `NC(=O)CC[C@@H]1NC(=O)[C@H](Cc2ccccc2)NC(=O)[C@H](Cc2ccc(O)cc2)NC(=O)CCSSC[C@@H](C(=O)N2CCC[C@H]2C(=O)N[C@@H](CCCN=C(N)N)C(=O)NCC(N)=O)NC(=O)[C@H](CC(N)=O)NC1=O`, the activity (max response) is reported as -1.25%. Work on `Cc1nc([N+](=O)[O-])cn1-c1ccc([N+](=O)[O-])cc1` yielded an activity (max response) of -2.45%. Work on `O=[N+]([O-])c1nccn1CO[C@@H](CO)[C@H](O)CO` yielded an activity (max response) of -4.12%. In the case of `OCC(O)CS` (stereo not given), the activity (max response) is reported as 8.13%. With `CN(C)CCCO[C@@H]1[C@H]2OC(C)(C)O[C@H]2O[C@@H]1C(O)CO` (stereo not given in full) the activity (max response) was 7.54%. `CC(C)C(=O)Nc1cccc(C(F)(F)F)c1` gave an activity (max response) of 14.2%.
